Experimental data taken from publication PMC4081100, “A DNA-binding-site landscape and regulatory network analysis for NAC transcription factors in Arabidopsis thaliana”.

Key:
Assay in all cases: universal protein binding microarray (PBM); transcription factors of Arabidopsis thaliana; high values mean tight binding
Settings in all cases: protein: recombinant; tags: GST; chain copies: 2; dsDNA, one strand shown
GST-ANAC092(1-176) = molecular target: T1, GST-ANAC092(1-176) (Arabidopsis thaliana, UniProt Q9FKA0 1-176)
T1 sequence: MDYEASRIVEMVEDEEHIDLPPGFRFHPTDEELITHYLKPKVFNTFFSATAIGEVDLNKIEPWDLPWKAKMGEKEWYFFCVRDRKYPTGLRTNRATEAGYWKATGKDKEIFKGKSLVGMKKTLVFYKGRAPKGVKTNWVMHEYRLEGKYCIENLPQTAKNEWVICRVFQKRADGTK
In short: (§1)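 GST-tagged proteins (NAC-domain, full-length or DNA-binding-domain) were induced in cells, with zinc acetate supplied for zinc-finger proteins, then purified on glutathione–Sepharose 4B. Each was tested in duplicate at 200 to 500 nM final on custom all-10-mer Agilent 4 × 180K arrays rendered double-stranded by primer extension. The binding value is the normalised enrichment score (E-score) across gapped and ungapped 8-mers.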

GST-ANAC019 NAC domain = molecular target: T2, GST-ANAC019 NAC domain (Arabidopsis thaliana, UniProt Q9C932 14-162)
T2 sequence: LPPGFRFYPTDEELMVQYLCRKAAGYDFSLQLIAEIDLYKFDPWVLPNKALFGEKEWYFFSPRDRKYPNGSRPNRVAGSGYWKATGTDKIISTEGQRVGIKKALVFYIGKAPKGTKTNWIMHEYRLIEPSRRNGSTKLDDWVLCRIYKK
In short: as §1

GST-ANAC055(1-171) = molecular target: T3, GST-ANAC055(1-171) (Arabidopsis thaliana, UniProt Q9LDY8 1-171)
T3 sequence: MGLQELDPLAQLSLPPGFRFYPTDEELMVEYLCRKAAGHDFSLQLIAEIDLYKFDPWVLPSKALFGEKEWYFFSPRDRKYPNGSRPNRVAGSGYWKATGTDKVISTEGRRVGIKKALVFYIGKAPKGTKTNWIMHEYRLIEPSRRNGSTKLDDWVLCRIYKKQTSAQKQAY
In short: as §1

GST-ATAF1 NAC domain = molecular target: T4, GST-ATAF1 NAC domain (Arabidopsis thaliana, UniProt Q39013 7-158)
T4 sequence: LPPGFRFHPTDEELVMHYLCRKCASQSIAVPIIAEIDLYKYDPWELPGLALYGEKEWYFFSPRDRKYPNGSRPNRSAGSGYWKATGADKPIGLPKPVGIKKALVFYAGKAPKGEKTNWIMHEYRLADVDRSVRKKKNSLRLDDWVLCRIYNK
In short: as §1

[1] = molecular target: T5, GST-ANAC092(1-285) full length (Arabidopsis thaliana, UniProt Q9FKA0 1-285)
T5 sequence: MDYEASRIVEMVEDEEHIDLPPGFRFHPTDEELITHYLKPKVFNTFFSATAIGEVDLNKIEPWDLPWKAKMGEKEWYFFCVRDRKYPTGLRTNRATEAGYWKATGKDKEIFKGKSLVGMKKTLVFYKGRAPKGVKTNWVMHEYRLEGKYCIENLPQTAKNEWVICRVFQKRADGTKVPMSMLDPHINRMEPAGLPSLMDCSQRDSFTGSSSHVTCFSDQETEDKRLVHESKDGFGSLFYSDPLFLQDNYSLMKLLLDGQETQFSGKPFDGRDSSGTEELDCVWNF
In short: as §1

GST-NAP(1-166) = molecular target: T6, GST-NAP(1-166) (Arabidopsis thaliana, UniProt O49255 1-166)
T6 sequence: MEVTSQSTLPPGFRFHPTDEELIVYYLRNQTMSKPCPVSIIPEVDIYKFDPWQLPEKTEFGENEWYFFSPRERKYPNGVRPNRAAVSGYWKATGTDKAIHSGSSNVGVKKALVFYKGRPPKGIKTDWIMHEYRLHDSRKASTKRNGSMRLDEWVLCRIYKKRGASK
In short: as §1

GST-NST2(1-184) = molecular target: T7, GST-NST2(1-184) (Arabidopsis thaliana, UniProt Q9M274 1-184)
T7 sequence: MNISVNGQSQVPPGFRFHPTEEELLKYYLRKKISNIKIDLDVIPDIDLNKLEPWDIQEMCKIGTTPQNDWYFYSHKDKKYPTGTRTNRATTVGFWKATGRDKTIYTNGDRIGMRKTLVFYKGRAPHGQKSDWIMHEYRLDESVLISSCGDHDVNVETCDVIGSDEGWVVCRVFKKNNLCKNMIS
In short: as §1

GST-SND1(1-203) = molecular target: T8, GST-SND1(1-203) (Arabidopsis thaliana, UniProt Q9LPI7 1-203)
T8 sequence: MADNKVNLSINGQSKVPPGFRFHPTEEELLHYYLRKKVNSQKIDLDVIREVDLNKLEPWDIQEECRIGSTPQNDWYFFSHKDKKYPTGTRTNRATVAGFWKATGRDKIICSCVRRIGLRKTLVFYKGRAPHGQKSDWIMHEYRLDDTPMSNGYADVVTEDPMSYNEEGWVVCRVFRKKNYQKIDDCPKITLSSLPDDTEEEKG
In short: as §1

GST-VND3 NAC domain = molecular target: T9, GST-VND3 NAC domain (Arabidopsis thaliana, UniProt Q9FH59 12-162)
T9 sequence: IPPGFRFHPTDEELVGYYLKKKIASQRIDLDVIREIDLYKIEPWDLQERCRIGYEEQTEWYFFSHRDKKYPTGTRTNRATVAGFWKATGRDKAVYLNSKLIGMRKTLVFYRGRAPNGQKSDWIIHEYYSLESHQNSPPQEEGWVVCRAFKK
In short: as §1

GST-VND7 NAC domain = molecular target: T10, GST-VND7 NAC domain (Arabidopsis thaliana, UniProt Q9C8W9 9-158)
T10 sequence: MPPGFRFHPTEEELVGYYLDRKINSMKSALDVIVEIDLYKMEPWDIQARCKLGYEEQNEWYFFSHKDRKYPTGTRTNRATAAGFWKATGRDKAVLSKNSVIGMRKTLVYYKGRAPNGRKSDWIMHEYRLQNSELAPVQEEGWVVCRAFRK
In short: as §1

Sequence | binding signal (GST-ANAC092(1-176)) [E-score] | binding signal (GST-ANAC019 NAC domain) [E-score] | binding signal (GST-ANAC055(1-171)) [E-score] | binding signal (GST-ATAF1 NAC domain) [E-score] | binding signal [1] [E-score] | binding signal (GST-NAP(1-166)) [E-score] | binding signal (GST-NST2(1-184)) [E-score] | binding signal (GST-SND1(1-203)) [E-score] | binding signal (GST-VND3 NAC domain) [E-score] | binding signal (GST-VND7 NAC domain) [E-score]
ACGCCAAC | 0.404 | 0.116 | 0.175 | 0.159 | 0.436 | 0.0544 | 0.227 | 0.379 | 0.0688 | 0.118
CACGGCAC | 0.462 | 0.484 | 0.484 | 0.432 | 0.474 | 0.478 | 0.292 | 0.203 | 0.458 | 0.485
ATTTCGTG | 0.389 | 0.174 | 0.22 | 0.154 | 0.422 | 0.133 | 0.136 | 0.109 | 0.191 | 0.157
CACGCTTC | 0.37 | 0.184 | 0.165 | 0.212 | 0.437 | 0.109 | 0.188 | 0.232 | 0.111 | 0.127
ACGCATCC | 0.388 | 0.216 | 0.194 | 0.195 | 0.431 | 0.256 | 0.173 | 0.397 | 0.16 | 0.231
CTACACGC | 0.361 | 0.11 | 0.0947 | 0.186 | 0.425 | 0.192 | 0.235 | 0.307 | 0.147 | 0.0812
AAGCGTGT | 0.421 | 0.242 | 0.167 | 0.207 | 0.44 | 0.133 | 0.192 | 0.186 | 0.126 | 0.213
AACACGGA | 0.298 | 0.413 | 0.397 | 0.299 | 0.274 | 0.268 | 0.173 | 0.0986 | 0.319 | 0.362
GCACGCAA | 0.492 | 0.458 | 0.396 | 0.277 | 0.493 | 0.423 | 0.405 | 0.456 | 0.438 | 0.431
ACACGCCA | 0.487 | 0.382 | 0.298 | 0.227 | 0.492 | 0.294 | 0.313 | 0.379 | 0.22 | 0.257
GGACGCAA | 0.411 | 0.155 | 0.0669 | 0.0919 | 0.437 | 0.303 | 0.107 | 0.25 | 0.0908 | 0.0578
AGTTACGC | 0.273 | 0.134 | 0.0766 | 0.124 | 0.275 | 0.115 | 0.245 | 0.412 | 0.103 | 0.0942
ACACGTAA | 0.481 | 0.477 | 0.469 | 0.439 | 0.481 | 0.465 | 0.316 | 0.288 | 0.461 | 0.476
ATACACGC | 0.39 | 0.19 | 0.185 | 0.21 | 0.423 | 0.256 | 0.167 | 0.0978 | 0.167 | 0.0693
CTAACGTA | 0.323 | 0.0668 | 0.216 | 0.29 | 0.391 | 0.173 | 0.277 | 0.426 | 0.25 | 0.165
TGCACGCA | 0.419 | 0.355 | 0.255 | 0.128 | 0.458 | 0.265 | 0.211 | 0.342 | 0.289 | 0.32
